Rab9 promoter act: Rab9 promoter activation. Huh7 Rab9 promoter-luciferase reporter, luminescence, 24 h. Potency, µM (top dose mostly 9.22 µM), actives largely listed as activators. 2.8% of 320,000 active. AID 485297; note: nearly all actives have a fitted effect of over 60% in size
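Quantitative HTS format; Huh7 Rab9-luciferase reporter cells (1500/well) receive compound 2 h post-plating, incubate 24 h at 37 °C, then get luciferase reagent for 10 min before luminescence reading.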
SMN2 splice enh: enhancers of SMN2 splice variant expression; Potency, µM (doses to about 46.1 µM), most hits filed as activators; AID 1458; 2.8% of 210,000 active; HEK293 SMN2-luciferase splicing reporter, luminescence, 30-36 h; note: nearly all actives have a fitted effect of over 55% in size
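qHTS luciferase splicing reporter: luminescence rises when SMN2 exon 7 is included in transfected HEK293 cells. Compound exposure lasted 30-36 h at 37C, with 4.5 mM final sodium butyrate as control, followed by a ONE-Glo read.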
ELG1 genotoxic: induces genotoxicity in HEK293T cells with luciferase-tagged ELG1; HEK293T ELG1-luciferase reporter, luminescence, 16 h; Potency, µM (titrated, usually from 46 µM), actives largely listed as activators; AID 504466; 1.3% of 330,000 active; note: nearly all actives have a fitted effect of over 60% in size
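HEK293T cells expressing luciferase-tagged ELG1 were treated with compound or DMSO for 16 hr at 37°C. Luciferase activity was then read after 30 min with ONE-Glo at room temperature; rising signal flags genetic stress.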
NPC1 prom act: NPC1 promoter activation; AID 485313; Huh7 NPC1 promoter luciferase reporter, 24 h; 2.4% of 320,000 active; Potency, µM (series often up to 9.22 µM), usual class: activators; note: nearly all actives have a fitted effect of over 60% in size
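NPC1 promoter–luciferase Huh7 cells; 24 h compound; luminescence.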
FLuc modulator: firefly luciferase modulation, counter-screen for miR-21 project; purified FLuc, Km substrates, luminescence inhibition; Potency, µM (titrated, usually from 57.5 µM), usual class: inhibitors; 6.9% of 360,000 active; AID 588342; note: nearly all actives have a fitted effect of over 55% in size
Target sequence (P08659 whole entry, looked up): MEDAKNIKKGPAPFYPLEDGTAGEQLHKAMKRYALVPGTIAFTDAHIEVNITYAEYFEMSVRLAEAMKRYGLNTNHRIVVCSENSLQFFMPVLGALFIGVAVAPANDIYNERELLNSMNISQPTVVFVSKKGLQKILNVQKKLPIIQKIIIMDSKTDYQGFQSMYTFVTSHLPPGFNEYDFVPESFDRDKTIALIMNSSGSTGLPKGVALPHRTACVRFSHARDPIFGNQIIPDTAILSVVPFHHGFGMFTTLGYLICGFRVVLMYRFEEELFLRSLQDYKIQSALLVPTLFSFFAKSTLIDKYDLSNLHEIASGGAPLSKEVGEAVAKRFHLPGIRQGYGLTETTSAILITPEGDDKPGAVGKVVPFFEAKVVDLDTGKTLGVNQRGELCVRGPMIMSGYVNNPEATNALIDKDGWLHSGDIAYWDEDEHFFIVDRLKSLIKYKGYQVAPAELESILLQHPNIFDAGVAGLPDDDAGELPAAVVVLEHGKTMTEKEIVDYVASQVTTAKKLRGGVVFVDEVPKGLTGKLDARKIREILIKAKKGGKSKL
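Biochemical qHTS of compounds, final roughly 60 µM downward over six points, against 10 nM purified firefly luciferase using Km concentrations of substrates (10 uM D-luciferin, 10 uM ATP) in Tris acetate pH 7.5 buffer; luminescence output.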
Each line names hits and unclear results; the compound was inactive in the other large screens. The list is not random: actives were taken first. Their share in the collection is about 7.4%. Calls come from the whole dose curve; as a rule, active = well fitted curve in the direction sought with a large enough effect; inconclusive = small, poorly fitted or top-dose-only effect, or another doubt; inactive = no such curve, though single readings can be large; an effect the other way counts as inactive or inconclusive.

O=[N+]([O-])c1ccc(N/N=C/c2cn(-c3ccccc3)nc2-c2ccccc2)cc1	ELG1 genotoxic inconclusive, FLuc modulator 2.69µM
Cc1ccc2nc(-c3ccc(N4C(=O)CC(N5CCCC(C)C5)C4=O)cc3)sc2c1 (stereo not given)	FLuc modulator 15µM (no result: Rab9 promoter act, ELG1 genotoxic, NPC1 prom act)
O=C(COC(=O)C1CC1)Nc1ccc(Oc2ccccc2)cc1	Rab9 promoter act inconclusive, FLuc modulator 21µM
O=C(NCCN1CCOCC1)c1noc2c1CCc1ccccc1-2	Rab9 promoter act 2µM, SMN2 splice enh 10µM, ELG1 genotoxic 16µM, NPC1 prom act inconclusive, FLuc modulator inconclusive
COc1ccccc1N1CCN(C(=O)CN2C(=O)COc3ccc(S(=O)(=O)N4CCOCC4)cc32)CC1	none (no result: Rab9 promoter act, ELG1 genotoxic, NPC1 prom act)
CCCNC(=O)c1noc2c1CCc1ccccc1-2	Rab9 promoter act inconclusive, SMN2 splice enh 16µM, ELG1 genotoxic inconclusive, NPC1 prom act inconclusive, FLuc modulator 19µM
Cc1ccc(NC(=O)C2Cc3ccccc3C(=O)O2)cc1 (stereo not given)	Rab9 promoter act inconclusive, ELG1 genotoxic inconclusive, NPC1 prom act inconclusive, FLuc modulator inconclusive
Cc1ccc(NC(=O)Nc2cccc(C)n2)cc1	SMN2 splice enh 16µM, ELG1 genotoxic inconclusive, FLuc modulator 2.4µM
O=C1/C(=C/Nc2cccc([N+](=O)[O-])c2)CCc2ccccc21	Rab9 promoter act 2.5µM, SMN2 splice enh 11µM, ELG1 genotoxic inconclusive, NPC1 prom act 2.8µM, FLuc modulator 2.7µM
Cc1cc(O)c(/C=N/Nc2cccc(Cl)c2)c(=O)o1	FLuc modulator 15µM
CCOC(=O)C1CCN(C(=O)CNC(=O)c2nn(-c3ccc(OC)cc3)c(=O)c3ccccc23)CC1	FLuc modulator 2.7µM (no result: SMN2 splice enh)
CC(=O)O/N=C(\N)c1ccc(-c2csnn2)cc1	ELG1 genotoxic inconclusive, FLuc modulator inconclusive (no result: SMN2 splice enh)
COc1cc(C(=O)N/N=C/c2sc(=O)n(-c3ccccc3)c2Cl)cc(OC)c1OC	FLuc modulator 6µM
Cc1nc(NC(=O)CSc2ccc(-c3nc4ccccc4[nH]3)cn2)sc1C	Rab9 promoter act inconclusive, ELG1 genotoxic inconclusive, NPC1 prom act inconclusive
CCn1c(SCC(=O)O)nnc1-c1ccccc1OC	Rab9 promoter act 3.2µM, ELG1 genotoxic 23µM, NPC1 prom act 4.5µM, FLuc modulator 13µM (no result: SMN2 splice enh)
O=C(COC(=O)Cn1[nH]c(=O)c2ccccc2c1=O)NNC(=O)c1ccc(Br)cc1	none (no result: SMN2 splice enh)
O=C(O)c1cccc(NC(=S)NC(=O)c2ccncc2)c1	FLuc modulator inconclusive
COc1ccc(C(=O)NNC(=O)c2cc3cc(OC)ccc3oc2=O)cc1	none (no result: SMN2 splice enh)
O=C(COc1ccc(F)cc1)N1CCC(c2ccccc2)C1 (stereo not given)	Rab9 promoter act inconclusive, SMN2 splice enh 13µM, ELG1 genotoxic inconclusive, FLuc modulator 19µM
CCn1nc(-c2ccccc2)c(-c2ccccc2)c(C(=O)Nc2ccc(S(N)(=O)=O)cc2)c1=O	none (no result: Rab9 promoter act, ELG1 genotoxic, NPC1 prom act)
O=C(NCC(c1ccc2c(c1)OCO2)N1CCN(c2ccccc2)CC1)C(=O)Nc1ccccc1 (stereo not given)	none (no result: Rab9 promoter act, SMN2 splice enh, ELG1 genotoxic, NPC1 prom act)
O=C(NCCOc1ccccc1F)c1cc(F)c(F)cc1Cl	Rab9 promoter act 1.4µM, SMN2 splice enh 2µM, ELG1 genotoxic inconclusive, NPC1 prom act 0.71µM, FLuc modulator 3µM
C=CCn1c(-c2cc3cccc(OC)c3o2)n[nH]c1=S	FLuc modulator inconclusive
Cc1cccc(N2CCN(c3ncnc4c3cnn4-c3ccc(Cl)cc3)CC2C)c1 (stereo not given)	none (no result: Rab9 promoter act, SMN2 splice enh, ELG1 genotoxic, NPC1 prom act)
CCOc1cc(/C=N/NC(=O)c2ccc3c(c2)OCCO3)cc(Br)c1O	FLuc modulator 21.3µM (no result: SMN2 splice enh)
COc1ccc(NC(=O)c2ccc(OCC3CCCO3)cc2)cc1Cl (stereo not given)	Rab9 promoter act inconclusive, NPC1 prom act inconclusive, FLuc modulator 2.4µM (no result: SMN2 splice enh)
COc1ccccc1/C=C(/NC(=O)c1ccccc1)C(=O)NCCN1CCOCC1	none (no result: SMN2 splice enh)
O=C(N/N=C\c1ccco1)Nc1cccc(Cl)c1	Rab9 promoter act 2.51µM, SMN2 splice enh 10µM, ELG1 genotoxic inconclusive, NPC1 prom act 3.16µM, FLuc modulator 19µM
Cc1ccc(-c2cc(-c3ccccc3[N+](=O)[O-])[nH]n2)c(O)c1	Rab9 promoter act 3.55µM, SMN2 splice enh 17.8µM, ELG1 genotoxic inconclusive, NPC1 prom act inconclusive, FLuc modulator inconclusive
NC(=O)C1=NOC(CNc2ncc(C(F)(F)F)cc2Cl)C1 (stereo not given)	Rab9 promoter act inconclusive, ELG1 genotoxic 23.1µM, FLuc modulator inconclusive
CCCN(CC(=O)Nc1ccccc1OC)C(=O)c1nc2nc(C)ccn2n1	none (no result: Rab9 promoter act, SMN2 splice enh, NPC1 prom act, FLuc modulator)
COC(=O)c1sc(N2C(=O)c3oc4cc(C)c(C)cc4c(=O)c3C2c2ccccc2F)nc1C (stereo not given)	none (no result: Rab9 promoter act, ELG1 genotoxic, NPC1 prom act)
CCc1ccc(-c2nc3ccc(Br)cc3c(C(=O)O)c2C)s1	SMN2 splice enh inconclusive, FLuc modulator 21.3µM
